Screening results (PubChem BioAssay)
PLK1 PBD inh – inhibitors of human PLK1 polo-box domain binding; P53350; Plk1 PBD binding of FITC phosphopeptide, fluorescence polarization; Potency, µM, actives largely listed as inhibitors; actives 2.8% (n = 360,000); AID 720504; also: series mostly up to about 57 µM; nearly all actives have a fitted effect of over 65% in size
CBFb-RUNX1 inh – CBF-beta/RUNX1 interaction disruption; Potency, µM (top dose mostly 59.8 µM), usual class: inhibitors; Q01196+Q13951; AlphaScreen CBFb-His/RUNX1-biotin binding, biochemical; 230,000 tested, under 10 active; AID 1477
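Inhibition was taken as any reduction in AlphaScreen signal from the CBF-beta–RUNX1 pair (His and biotin tags, 30 nM each), measured after compound (15 min) and bead (90 min) incubations at room temperature.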
MBNL1-CUG inh – blocks human MBNL1 binding to CUG repeat RNA. AID 2675. Potency, µM (top dose mostly 57.5 µM), most hits filed as inhibitors. actives 0.036% (n = 280,000). TR-FRET MBNL1-His/biotin-(CUG)12 binding, 665/545 ratio. Q9NR56; active = well fitted inhibition curve with a large enough effect in the signal ratio, with a control signal flat, not every such curve was filed as active; inconclusive = small, poorly fitted or top-dose-only effect, or effect the other way, or a change in a side signal; inactive = no such curve, though single readings can be large or run the other way; the % refers to the signal ratio
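TR-FRET readout: Ex 340 nm, 665/545 nm emission ratio, normalized to buffer-only (basal) and MBNL1-(CUG)12 controls. Complex of MBNL1-His with Biotin-(CUG)12, compounds 92 nM–58 uM, incubated 60 min at room temperature.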
VDR inh – inhibitors of human vitamin D receptor. P11473. VDR-SRC2-3 peptide fluorescence polarization, 2 h. Potency, µM, hits mostly inhibitors. actives 0.93% (n = 400,000)
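FP read-out; VDR + SRC2-3 coactivator peptide; 23 nl compound by pintool; 2 h RT incubation; reagents held at 4 deg C, protected from light.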
KCNH2 3.1 block – blocks the human KCNH2 3.1 channel isoform | actives 0.95% (n = 340,000) | AID 720553 | U2OS KCNH2 3.1, thallium flux FluxOr; hits give low values | activity change, % (tested at about 1.8 µM);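 active = maximum activity change below -70%; inconclusive = maximum activity change from -70% to -50%; inactive = maximum activity change above -50%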;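 also: thallium influx rate constant from kinetic fluorescence after stimulation buffer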
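Kinetic fluorescence (2 min after stimulation buffer) measures Tl+ influx through KCNH2 3.1 expressed by viral transduction in U2OS cells; the rate constant is normalized against DMSO controls serving as positive and negative references.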
KCNH2 WT inh – KCNH2 (human, wildtype) channel inhibition; Q12809; U2OS, BacMam KCNH2, thallium flux FluxOr; hits give low values; activity change, % at 1.84 µM; actives 0.37% (n = 340,000);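 active = maximum activity change below -70%; inconclusive = maximum activity change between -70% and -50%; inactive = maximum activity change above -50%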
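U2OS cells were transduced with wild-type KCNH2 virus (2.03 x 10^8 / mL) for 4 h at room temperature, then cultured overnight at 37 C. Thallium flux was read with FluxOr dye. Rate constants were normalized to DMSO controls.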
Large screens that a line does not name were inactive. A selection: hits, their analogues and other compounds. The true share with any hit is near 3.8%. Unless noted, calls follow the shape of the dose curve; as a rule, active = well fitted curve in the direction sought with a large enough effect; inconclusive = small, poorly fitted or top-dose-only effect, or another doubt; inactive = no such curve, though single readings can be large; an effect the other way counts as inactive or inconclusive.

CC(C)c1ccc(NC(=O)c2cn(C3CCCCC3)c(=O)c3c2c2ccccc2n3C)cc1	none (no result: PLK1 PBD inh, CBFb-RUNX1 inh, MBNL1-CUG inh, KCNH2 3.1 block, KCNH2 WT inh)
COc1ccc(/C(N)=N/OC(=O)CCCN2C(=O)c3ccccc3C2=O)cc1OC	PLK1 PBD inh 24µM, VDR inh inconclusive
COc1cccc(F)c1C(C[N+](=O)[O-])c1c(N)n(C)c(=O)n(C)c1=O (stereo unspecified)	VDR inh 79.4µM
CCOC(=O)C(Cc1ccc(NC(=O)/C(=C/c2ccc(OC(C)=O)cc2)NC(C)=O)cc1)N1C(=O)c2ccccc2C1=O (stereo unspecified)	PLK1 PBD inh 26.7µM
C=CCOc1c(Br)cc(/C=N/O)cc1OCC	PLK1 PBD inh 30µM (no result: MBNL1-CUG inh)
CCC(=O)c1ccc(OCC(=O)O)cc1	none
CC1(C)Cc2c(C#N)c(OCC(=O)c3ccccc3)nc(-c3ccoc3)c2CO1	PLK1 PBD inh 26.7µM, VDR inh inconclusive
O=C(Nc1nnc(Cc2ccc(Cl)cc2)s1)C1CCN(C(=O)c2ccco2)CC1	none (no result: PLK1 PBD inh, CBFb-RUNX1 inh, MBNL1-CUG inh, KCNH2 3.1 block, KCNH2 WT inh)
CCCCC(=O)OCC(=O)Nc1cccc(S(=O)(=O)NC2=NCCCCC2)c1	PLK1 PBD inh 24µM
COC(=O)c1cc(C(=O)Nc2nnc(CC(C)(C)C)s2)cc([N+](=O)[O-])c1	PLK1 PBD inh 18.9µM
Cc1ccc(N2C(=O)CS(=O)C(c3ccccc3)C2=O)cc1C (stereo unspecified)	PLK1 PBD inh 1.5µM, VDR inh inconclusive
COc1ccccc1CNC(=O)CCC(=O)N1CC2CCCN2c2ccccc21 (stereo unspecified)	none (no result: PLK1 PBD inh, CBFb-RUNX1 inh, MBNL1-CUG inh, KCNH2 3.1 block, KCNH2 WT inh)
CC1(C)OC(=O)N(CC(=O)Nc2ccccc2)C1(C)O (stereo unspecified)	PLK1 PBD inh 26.7µM
C=CCOc1ccccc1CN1CCC(Oc2cc(C(=O)NC3CC3)ccc2OC)CC1	KCNH2 3.1 block -77, KCNH2 WT inh -99 (no result: CBFb-RUNX1 inh)
Cc1ccc(C=C2C(=O)c3ccccc3C2=O)o1	CBFb-RUNX1 inh inconclusive, KCNH2 3.1 block -83 (no result: MBNL1-CUG inh)
COc1cccc([C@@H]2Oc3ccc(OC)cc3C[C@H]2OC(=O)NS(=O)(=O)c2ccc(F)cc2)c1	none (no result: PLK1 PBD inh, MBNL1-CUG inh, KCNH2 3.1 block, KCNH2 WT inh)
COC(=O)c1scc(S(C)(=O)=O)c1-n1cccc1	PLK1 PBD inh 30µM
Cc1ccc(C(=O)NC2(C(F)(F)F)N=C(c3ccccc3)N(Cc3ccccc3)C2=O)cc1 (stereo unspecified)	none (no result: PLK1 PBD inh, CBFb-RUNX1 inh, MBNL1-CUG inh, KCNH2 3.1 block, KCNH2 WT inh)
Cc1ccc2c(Cl)cc(Cl)c(OCC(=O)N3CCCC3)c2n1	PLK1 PBD inh 27µM
Cc1cc(=O)n2[nH]c(C)c(-c3ccccc3)c2n1	none
CCC1CN(C(=O)Nc2cccc3c2CCCC3)c2ccccc2O1 (stereo unspecified)	none (no result: PLK1 PBD inh, CBFb-RUNX1 inh, MBNL1-CUG inh, KCNH2 3.1 block, KCNH2 WT inh)
CCc1cnc2c(c1SC(C(C)=O)C(=O)N(C)C)c(=O)n(C)c(=O)n2C (stereo unspecified)	none (no result: PLK1 PBD inh, CBFb-RUNX1 inh, MBNL1-CUG inh, KCNH2 3.1 block, KCNH2 WT inh)
COc1ccccc1-c1cc(=O)c2cc(O)ccc2o1	none (no result: PLK1 PBD inh, MBNL1-CUG inh, VDR inh, KCNH2 3.1 block, KCNH2 WT inh)
Cc1ccc(S(=O)(=O)N2CCc3nc(-c4ccccc4)c4c(c3C2)CO[C@@H](C)C4)cc1	none (no result: PLK1 PBD inh, MBNL1-CUG inh, VDR inh, KCNH2 3.1 block, KCNH2 WT inh)
CN1C(=O)N(C)c2ccc(Br)c3cccc1c23	PLK1 PBD inh 30µM, VDR inh inconclusive (no result: CBFb-RUNX1 inh)
Cn1c(=O)c(=O)n(C)c2cc(N3CCOCC3)c(NS(=O)(=O)c3ccc([N+](=O)[O-])cc3)cc21	PLK1 PBD inh 19µM, MBNL1-CUG inh inconclusive (no result: CBFb-RUNX1 inh)
CCc1ccc(C(=O)NNC(=O)OC)cc1	PLK1 PBD inh 9.5µM, VDR inh inconclusive
Cc1ccc(S(=O)(=O)Nc2nc3ccccc3nc2Nc2cccc(S(=O)(=O)N3CCCC3)c2)cc1	PLK1 PBD inh 27µM
Cc1ccccc1NCc1nc2ccccc2n1CCOc1ccccc1	none (no result: PLK1 PBD inh, CBFb-RUNX1 inh, MBNL1-CUG inh, KCNH2 3.1 block, KCNH2 WT inh)
CC1(C)Cc2c(C#N)c(N3CCOCC3)nc(-c3ccccc3)c2CO1	none
O=C(Cn1cc(F)c(=O)[nH]c1=O)NCCO	PLK1 PBD inh 5.3µM
CCOc1ccc(NC(=O)CSC2=Nc3ccccc3C3=NC(CCC(=O)NCc4ccccc4)C(=O)N23)cc1 (stereo unspecified)	none (no result: PLK1 PBD inh, CBFb-RUNX1 inh, MBNL1-CUG inh, KCNH2 3.1 block, KCNH2 WT inh)
CCOc1cccc(CC(=O)N2CCc3c([nH]c4ccccc34)C2c2ccc(SC)cc2)c1OCC (stereo unspecified)	none (no result: PLK1 PBD inh, CBFb-RUNX1 inh, MBNL1-CUG inh, KCNH2 3.1 block, KCNH2 WT inh)
